Rows were chosen to be rich in hits. Some 14% of all compounds tested hit in one or more screens of this group.
FBPA Giardia inh – inhibitors of Giardia lamblia fructose-1,6-bisphosphate aldolase | A8B2U2 | 290,000 compounds, 0.71% hits | purified Giardia FBPA | Potency, µM (titrated, usually from 59.6 µM), inactives show at the highest dose activity, negative = inhibition, most hits filed as inhibitors; further: potency means the concentration at half of the fitted maximal effect; on the % scale 0 is the no-effect control and ±100 the full control effect; nearly all actives have a fitted effect of over 55% in size
Target sequence (A8B2U2 whole entry, looked up): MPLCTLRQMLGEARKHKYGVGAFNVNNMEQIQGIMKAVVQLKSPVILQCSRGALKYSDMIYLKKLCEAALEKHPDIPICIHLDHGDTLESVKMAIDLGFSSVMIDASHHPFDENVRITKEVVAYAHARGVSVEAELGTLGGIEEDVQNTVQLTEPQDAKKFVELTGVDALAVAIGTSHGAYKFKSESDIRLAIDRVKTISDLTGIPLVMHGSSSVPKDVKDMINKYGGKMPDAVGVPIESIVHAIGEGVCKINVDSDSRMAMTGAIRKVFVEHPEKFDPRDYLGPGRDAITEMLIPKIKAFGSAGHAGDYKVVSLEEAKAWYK
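Giardia FBPA (40 nM reagent) was preincubated 10 min at RT with compound (up to 57.5 uM final), then substrate plus GAPDH/TPI/NAD/arsenate coupling system with diaphorase/resazurin was added; resorufin fluorescence (525/598 nm) was read after 20 min.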
LmPK inh – blocks Leishmania mexicana pyruvate kinase activity; Q27686; 290,000 compounds, 0.37% hits; purified LmPK, Kinase-Glo ATP luminescence, 1 h; Potency, µM (top dose mostly 57.5 µM), for inactives: top-dose activity change, negative = inhibition, actives largely listed as inhibitors; further: potency means the concentration at half of the fitted maximal effect; on the % scale 0 is the no-effect control and ±100 the full control effect
Target sequence (Q27686 whole entry, looked up): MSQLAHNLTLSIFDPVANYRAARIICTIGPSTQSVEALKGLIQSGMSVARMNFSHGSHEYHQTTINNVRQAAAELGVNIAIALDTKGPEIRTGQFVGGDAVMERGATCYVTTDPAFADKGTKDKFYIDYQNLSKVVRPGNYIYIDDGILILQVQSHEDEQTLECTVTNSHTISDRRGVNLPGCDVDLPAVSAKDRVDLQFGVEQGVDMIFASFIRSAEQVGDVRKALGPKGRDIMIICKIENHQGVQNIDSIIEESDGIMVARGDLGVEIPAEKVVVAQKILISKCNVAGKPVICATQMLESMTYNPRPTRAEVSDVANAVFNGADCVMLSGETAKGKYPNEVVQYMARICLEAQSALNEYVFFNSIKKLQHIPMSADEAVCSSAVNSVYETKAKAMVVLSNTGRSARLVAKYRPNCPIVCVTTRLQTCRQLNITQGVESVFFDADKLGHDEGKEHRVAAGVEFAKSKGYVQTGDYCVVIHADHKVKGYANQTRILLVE
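Kinase-Glo luminescence read after 1 h RT reaction of 0.1 nM LmPK with 0.5 mM PEP and 0.1 mM ADP. Activity scaled between uninhibited and enzyme-free controls.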
NS1 function inh – influenza NS1 inhibition; Potency, µM (top dose mostly 46.1 µM), for inactives: top-dose activity, positive = more growth; 270,000 compounds, 0.4% hits; AID 2326; calls by dose curve; further: potency means the concentration at half of the fitted maximal effect; actives are rising curves; nearly all actives have a fitted effect of over 50% in size
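OD600 was taken as the measure of yeast growth restored by compound in an NS1-expressing S. cerevisiae strain. Cells had been washed out of glucose medium and diluted 1:100 into galactose -URA medium, pH 6.0.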
CHX counter – counter-screen for Shiga toxin inhibitors: cycloheximide protein synthesis inhibition; 300,000 compounds, 12% hits; max response, %; AID 2314; cell reporter, cycloheximide protein synthesis inhibition counterscreen; in the data active means max response mostly above about 13%, no sharp cut-off; inactive means mostly below about 14%; further: read at 38.3 µM for the half of the compounds with a filed dose; 0% is about no effect
Shiga inhibitor – inhibitors of Shiga toxin in Vero cells. Vero cells, Shiga toxin protein synthesis inhibition reporter. inhibition, % at 38.7 µM. 290,000 compounds, 9.2% hits. AID 2315; in the data active means inhibition mostly above about 28%, no sharp cut-off; inactive means mostly below about 43%; further: 0% is about no effect
An asterisk follows results filed as active; ? = inconclusive; . = not tested or not shown; [ ] = remark or other dose. Unless noted, the call rests on the fitted dose curve; in most records, active means well fitted curve in the direction sought with a large enough effect; inconclusive means small, poorly fitted or top-dose-only effect, or another doubt; inactive means no such curve, though single readings can be large; an effect the other way counts as inactive or inconclusive.

SMILES | FBPA Giardia inh | LmPK inh | NS1 function inh | CHX counter | Shiga inhibitor
Cc1cccc(NC(=O)Cc2cccs2)n1 | -19.4% | -0.9% | 4.0% | 32.5* | 68.8*
O=C(COc1ccccc1)Nc1ncn[nH]1 | -8.7% | -6.8% | -1.8% | 21.4* | 45.7*
O=C(N/C(=C\c1ccccc1)C(=O)N1CCCCC1)c1ccc(Br)o1 | . | -1.5% | -18.4% | -4.4 | -8.2
O=C(Nc1ccc(Cl)cc1)Nc1nc(-c2sccc2Br)cs1 | 0.1% | 6.7% | 8.7% | -3.6 | 12.3
CCOC(=O)C1CCN(C(=O)Nc2ccc3snnc3c2)CC1 | 4.5% | 0.8% | -12.1% | -3.4 | 14.2
O=C(O)CC1(CC(=O)NCc2ccc(Cl)cc2)CCCCC1 | 18.8% | -1.5% | -2.9% | -2.6 | -4.0
O=c1c(-c2ccccc2)nc2cnc(Oc3cccc(Cl)c3)nc2n1C[C@H]1CCCO1 | 3.9% | . | . | . | .
CCOc1cccc(C2/C(=C(/O)c3ccc4c(c3)CC(C)O4)C(=O)C(=O)N2CCN2CCOCC2)c1 (stereo unspecified) | 4.4% | 5.9% | 3.9% | -1.9 | -6.8
COc1ccc2oc(C)c(C(=O)NN)c2c1 | -18.4% | 0.6% | -0.2% | -2.9 | -3.6
CC(=O)Nc1ccc(/C=N/N2C(C)CCCC2C)cc1 (stereo unspecified) | 13.2% | -5.1% | . | 15.9* | 21.9
CCCCC(=O)Nc1cccc(NC(=O)CC)c1 | 0.3% | -3.2% | 2.2% | 1.8 | -4.6
CCOC(=O)N1CCN(S(=O)(=O)c2ccc(C(=O)N(CCCN(C)C)c3nc4ccc(Cl)cc4s3)cc2)CC1 | -8.6% | 2.1% | -2.2% | -6.1 | -22.8
CC/C(=N\NC(=O)c1ccc(N2CCCC2=O)cc1)c1ccccc1 | -5.7% | 0.1% | 12.4% | -2.8 | 4.1
Cn1cnc([N+](=O)[O-])c1SCC(=O)O | . | . | 0.7% | . | .
Cc1ccc(C2=NS(=O)(=O)N(C)C(C(=O)NC3CCCC3)=C2)cc1 | -9.0% | -0.9% | 12.8% | 1.5 | -2.4
COC(=O)C1(CC(C)C)C=C2C(=C(c3ccccc3)C(=O)C2C)CN1 (stereo unspecified) | -14.6% | . | . | . | .
CCOC(=O)C1C(=O)N(C(=O)c2cncc(Br)c2)CC1c1ccccc1 (stereo unspecified) | -1.3% | -7.3% | -12.0% | -1.7 | -11.1
Cc1ccc(NC(=O)c2cccc(NC(=O)/C=C/c3ccco3)c2)cc1C | -3.3% | 0.9% | 8.2% | 57.2* | 136.8*
Cc1cc(C(=O)CS(=O)(=O)c2ccc(F)cc2)cc(C)c1OC(=O)N(C)C | -0.1% | -18.5% | . | 43.8* | 89.0*
CC(=O)N[C@H]1C(O[C@@H]2O[C@H](C[C@@H](O)[C@H]3O[C@@H](N4CCC(=O)NC4=O)[C@H](O)[C@@H]3O)[C@H](O)[C@H](O)[C@H]2NC(=O)/C=C/CCCCCCCCCCC(C)C)OC(CO)[C@@H](O)[C@@H]1O (stereo partly specified) | 6.1% | . | . | 3.2 | -18.1
COCC1=C(C(=O)OC)C(c2ccco2)n2ncnc2N1 (stereo unspecified) | -0.6% | 0.5% | -1.1% | 11.5 | 7.6
O=C(N/N=C/c1cccc(O)c1)c1ccc(COc2ccc3c(c2)CCC3)o1 | -4.6% | 1.6% | -4.7% | 34.8* | 56.9*
CCOC(=O)c1ccc(NC(=O)CSC2=NN3CCCC(=O)N=C3S2)cc1 | 12.0% | -0.2% | 0.6% | -6.0 | -8.2
Cc1ccc2c(Cl)c(C(=O)NC3CC3)sc2c1 | . | -8.8% | -16.0% | 47.1* | 61.1*
CSc1nc2ncc(-c3ccsc3)c(N)n2n1 | -1.4% | 1.7% | . | 48.8* | 62.2*
SMILES | FBPA Giardia inh | LmPK inh | NS1 function inh | CHX counter | Shiga inhibitor
Nc1cccc(-c2nc3ccc(N)cc3s2)c1 | -10.2% | 12.6µM* | -12.1% | 21.2* | 37.4
COc1cc(/C=C2\C(=N)N3N=C(S(C)(=O)=O)SC3=NC2=O)ccc1OS(=O)(=O)c1ccc(C)cc1 | 17.3% | 12.2% | 1.5% | 23.8* | 20.0
O=C(Nc1ccc(F)c(Cl)c1)c1ccc2c(=O)n3c(nc2c1)CCCCC3 | 1.2% | -0.8% | -33.3% | 51.6* | 54.3*
CN1CCN(c2ccc(NC(=O)Cc3ccccc3)cc2)CC1 | 5.9% | -10.1% | -2.5% | 55.1* | 75.1*
O=C(O)CC1(c2ccc(F)cc2)C2CC3CC(C2)CC1C3 (stereo unspecified) | 2.8% | -1.3% | -52.6% | -2.9 | -11.3
Cn1nc(-c2ccccc2F)c2cc(C(=O)Nc3ccc4c(c3)OCCO4)sc21 | -7.5% | 7.4% | 26.3% | 15.0 | 15.6
COc1cc(/C=N/OCC(=O)Nc2cc(C)cc(C)c2)ccc1OCc1ccc(Cl)cc1 | -5.9% | 1.3% | 2.0% | 91.9* | 107.2*
CCOC(=O)C(C)n1cnc2c(nnn2-c2ccc(OC)cc2)c1=O (stereo unspecified) | -2.7% | -4.0% | 6.3% | 31.6* | 85.7*
COc1cc(/C=C2\C(=N)N3N=CSC3=NC2=O)ccc1OS(=O)(=O)c1ccccc1 | . | -8.0% | ? | 15.8* | 18.4
COc1ccc(CNc2ncnc3ccc(-c4ccccc4OC)cc23)c(OC)c1 | 0.2% | . | . | . | .
COc1ccccc1/C=C/C(=O)c1ccc(Cl)cc1 | -7.7% | -4.6% | -4.0% | 42.2* | 83.1*
OC(COc1ccc(Cl)cc1Cl)Cn1ccnc1 (stereo unspecified) | 0.2% | -6.1% | 3.2% | 13.2* | 17.2
CC(NC(=O)CN1CCOCC1)c1ccc(F)cc1 (stereo unspecified) | 1.3% | -0.9% | 3.9% | -9.9 | -5.3
Cc1cc(C)nc(SCC(=O)c2ccc(F)c(C)c2)n1 | -12.1% | -13.1% | -17.5% | 10.6* | 22.1
O=C(Nc1ccc(-c2nc3ncccc3o2)cc1)c1ccc([N+](=O)[O-])o1 | 2.1% | -0.6% | -10.7% | -2.8 | 43.8
COc1ccc(/C=N/n2c(N)nc3ccccc32)cc1OC | 1.7% | -5.1% | -12.8% | 28.9* | 50.5
O=C(CCCOc1ccccc1)N1CCN(c2ccc(F)cc2)CC1 | -6.2% | 6.4% | -58.2% | 24.4* | 111.6
CCO[P@]1(=O)OC[C@@H]2O[C@H](n3cnc4c(N)ncnc43)[C@H](O)[C@@H]2O1 | . | . | -7.7% | . | .
CC(C)[C@H](N[C@@H](C)c1ccccc1)c1c(O)ccc2ccccc12 | -14.0% | -5.7% | 3.9% | 4.5 | 9.7
C(=N\n1cnc2ccccc21)/c1cccnc1 | 1.1% | -6.4% | -4.6% | 18.8* | 57.9
Cc1cc(C)cc(NC(=S)/N=C(\N)Nc2nc(C)c3ccccc3n2)c1 | -4.6% | 0.4% | 21.5% | -5.1 | -7.4
S=C(NNc1ccc2ccccc2c1)NC1CCCCC1 | -11.7% | 0.1% | -13.2% | 49.1* | 60.8*
CC(NC(=O)c1ccccc1F)c1nnc(SCC(=O)NC2=NCCS2)n1C (stereo unspecified) | -3.2% | 2.0% | 7.7% | -2.7 | -4.3
Cc1cccc(-c2nc(CNC(=O)c3ccco3)cs2)c1 | 8.1% | 0.2% | -22.8% | 41.8* | 106.2*
COc1ccc(C(=O)NC2CCc3ccccc32)cc1OC1CCN(C(C)=O)CC1 (stereo unspecified) | . | -6.1% | 10.3% | -2.6 | -18.0
SMILES | FBPA Giardia inh | LmPK inh | NS1 function inh | CHX counter | Shiga inhibitor
CC[C@H](C)[C@H](NC(=O)[C@@H](NC(=O)CNC(=O)[C@@H](N)CC(C)C)[C@@H](C)O)C(=O)N1CCC[C@H]1C(=O)NCC(=O)O | -0.2% | . | . | 0.2 | -7.9
Cc1c(/C(O)=C2/C(=O)C(=O)N(CCN3CCOCC3)C2c2cccs2)cnn1-c1ccccc1 (stereo unspecified) | 11.4% | -0.4% | -1.2% | 39.9* | 85.9*
Cc1nn(C(C)(C)C)c(OC(=O)c2ccc3c(c2)OCO3)c1S(=O)(=O)c1ccccc1 | -0.9% | -0.2% | -38.3% | 37.3* | 45.1
CC(C)(C)c1ccc(NC(=O)CSc2nnc(-c3n[nH]c4ccccc34)o2)cc1 | -24.2% | 1.6% | 8.9% | 26.2 | 37.3*
COc1ccc2nc3c(cc2c1)Cn1c-3nc2ccccc2c1=O | -11.8% | . | . | 14.8 | 27.0
COc1ccc(NS(=O)(=O)NC(=O)c2c(C)n(C)c3ccccc23)cc1 | -25.5% | 3.3% | 4.2% | 23.8* | -6.3
C[C@H](NC(=O)N1CCn2c1nc1ccccc12)C(=O)NCc1ccc2c(c1)OCO2 | . | -7.2% | -14.6% | -2.7 | -4.2
Cc1ccc(NC(=O)N/C=C/c2ccco2)cc1C | -5.7% | 4.3% | 6.7% | 12.0 | 8.5
CC(C)OCCCNC(=S)Nc1ccc(S(N)(=O)=O)cc1 | 14.1µM* | 1.1% | 14.8% | 2.5 | -3.0
Cc1csc(NC(=O)CSc2nnnn2C)n1 | 0.3% | -1.9% | 4.7% | 25.4* | 52.7*

From PubChem
